According to PubChem BioAssay (Tox21):
Records with an inconclusive call do not appear. Unmarked numbers belong to inactive results. Active and inactive are the calls of the source. The call rests on the fitted dose curve; in most records, active means well fitted cell-killing curve with a large enough effect in the repeat runs; inconclusive means weak or mixed curves, or effect the other way; inactive means no such curve, though single readings can be large or run the other way.

Assay: qHTS assay to identify small molecule agonists of the estrogen receptor alpha (ER-alpha) signaling pathway in the presence of an antagonist - cell viability counter screen (AID 1259386);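 further: cells exposed to compounds for 22 h at 37 °C before the viability read; nearly all actives have a fitted effect of over 30% in size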
Conditions: VM7Luc4E2 viability, CellTiter-Fluor fluorescence, 22 h; series mostly up to 92.4 µM; activity change, negative = cytotoxicity: at the top concentration
Excerpt: National Center for Advancing Translational Sciences [NCATS]
NIH Chemical Genomics Center [NCGC]
U.S. Environmental Protection Agency [EPA]
National Institutes of Environmental Health Sciences [NIEHS]
National Toxicology Program [NTP]
U.S. Food and Drug Administration [FDA]
Estrogen receptor (ER), a member of nuclear hormone receptor plays an important role in development, metabolic homeostasis and reproduction. Two subtypes of ER, ER-alpha and ER-beta, have similar expression patterns with some uniqueness in both types. Endocrine disrupting chemicals (EDCs) and their interactions with steroid hormone receptors like ER causes disruption of normal endocrine function. Therefore, it is important to understand the effect of environmental chemicals in ER signaling pathway. For identifying ER agonists, VM7Luc4E2 cell line has been used in the current assay.
VM7Luc4E2 cell line (provided by Denison MS, University of California) endogenously expresses full-length ER-alpha and is stably transfected with a plasmid containing four estrogen responsive elements (ERE) upstream of a luciferase reporter gene. This current screening for measuring luciferase reporter gene activity using VM7Luc4E2 cells against Tox21 10K library collection is a confirmation study on agonist mode screening in presence of ER-antagonist (ICI-182,780) at 10.0nM final concentration. The cytotoxicity of the compounds was tested in parallel by measuring the cell viability using CellTiter-Fluor assay system (Promega, Madison, WI) in the same wells.
Tox21 Assay Protocol Summary:
VM7Luc4E2 cells were cultured in phenol red free assay medium containing 10% charcoal stripped FBS for 5 days prior to the assay. The cells were dispensed at 4,000 cells in 4uL of assay medium per well into white wall/solid-bottom 1536-well plates (Corning Life Sciences, Corning, NY) using a Multidrop Combi (Thermo Fisher Scientific Inc., Waltham, MA) dispenser. After the assay plates were incubated at 37C and 5% CO2 for 24hr, 1uL of 10.0nM (final concentration) ICI-182,780 or assay buffer was added using two separate tips of Flying Reagent Dispenser (FRD, Aurora Discovery, San Diego, CA). Then 23nL of compounds dissolved in DMSO at 15 concentrations and positive controls or DMSO only was transferred to the assay plates by a Pintool station (Wako, San Diego, CA). The assay plates were incubated at 37C and 5% CO2 for 22hr. After 21hr incubation at 37C, 1uL/well CellTiter-Fluor reagent (Promega Corporation, Madison, WI) was added to each well using FRD and after 1hr incubation at 37C and 5% CO2, the fluorescence signal was measured on ViewLux plate reader (PerkinElmer, Shelton, CT).
On the % scale 0 is the no-effect control and ±100 the full control effect.

Structure (SMILES) | activity change, negative = cytotoxicity | Potency
CC(C)c1ccc(NC(=O)N(C)C)cc1 | -1.73% | –
C=C(Cl)Cl | 2.83% | –
C[C@]12C=CC3=C4CCC(=O)C=C4CC[C@H]3[C@@H]1CC[C@@H]2O | 1.15% | –
COc1cc(C[C@@H](C)N)c(OC)cc1Br | -3.26% | –
C=CCc1ccccc1O | -4.31% | –
FC(F)OC(F)(F)C(F)Cl (stereo not given) | 2.5% | –
CC(=O)NNc1ccccc1 | -8.17% | –
ClCc1ccccc1Cl | 2.47% | –
O=P(OCC(Br)CBr)(OCC(Br)CBr)OCC(Br)CBr (stereo not given) | – | inactive
C[N+]1(CCF)[C@@H]2CC[C@H]1CC(OC(=O)C(O)(c1ccccc1)c1ccccc1)C2 (stereo not given in full) | 3.85% [at 42.5 µM] | –
N#CC(C#N)=Cc1ccc(O)c(O)c1 | 6.64% [at 42.5 µM] | –
CCCCC1C(=O)NC(=O)N(C2CCCCC2)C1=O (stereo not given) | -0.291% [at 42.5 µM] | –
CC[N+]1(C)CCCC(OC(=O)C(O)(c2ccccc2)c2ccccc2)C1 (stereo not given) | -1.09% [at 42.5 µM] | –
C1CS1 | 4.7% | –
C[C@H]1[C@@H]2Cc3ccc(O)cc3[C@@]1(C)CCN2C | -10.8% [at 240 µM] | –
Nc1c(Br)cc(Br)c2c1C(=O)c1ccccc1C2=O | -8.67% [at 19 µM] | –
O=C1CC[C@@]2(O)[C@H]3Cc4ccc(O)c5c4[C@@]2(CCN3CC2CC2)[C@H]1O5 | 0.249% [at 42.5 µM] | –
CN1CC[C@]23c4c5ccc(O)c4O[C@H]2[C@@H](O)C=C[C@H]3[C@H]1C5 | -6.38% | –
CC(C)(C)CC(C)(C)c1ccc(O)cc1 | 1.34% [at 42.5 µM] | –
CN(C1CCCCC1)C1CCCCC1 | -0.0845% | –

Structure (SMILES) | activity change, negative = cytotoxicity | Potency
CCCCC(CC)COC(=O)c1c(Br)c(Br)c(Br)c(Br)c1C(=O)OCC(CC)CCCC (stereo not given) | -0.513% [at 42.5 µM] | –
O=C(O)c1cc(I)cc(I)c1I | 6.92% | –
Clc1ccc(Cl)c(Cl)c1 | – | inactive
CN(C)C(=O)Nc1cccc(OC(=O)NC(C)(C)C)c1 | -0.304% | –
Cc1nc(N(C)C)nc(OC(=O)N(C)C)c1C | -6.22% | –
COc1ccccc1N1CCNCC1 | -0.0241% [at 42.5 µM] | –
CCCCNC(=O)OCC#CI | -6.94% | –
Cc1nnc(-c2ccccc2)c(=O)n1N | -0.553% | –
C=CCOCC1CO1 (stereo not given) | -1.88% | –
CCCC(C)(COC(N)=O)COC(=O)NC(C)C (stereo not given) | – | inactive
CCCCCCCCCCCC[N+](C)(C)CCOc1ccccc1 | -1.53% [at 42.5 µM] | –
C=CCSSCC=C | -0.183% | –
CC(C)c1ccc(OP(=O)(Oc2ccc(C(C)C)cc2)Oc2ccc(C(C)C)cc2)cc1 | – | inactive
CC(=O)OC(c1ccccc1)C(Cl)(Cl)Cl (stereo not given) | -6.63% | –
O=C1c2ccccc2C(=O)N1SC(Cl)(Cl)Cl | – | inactive
C[C@H]1O[C@H](OC2[C@@H](O)[C@@H](O)C(O)[C@H](O)[C@H]2O)[C@@H](N)C[C@@H]1N=C(N)C(=O)O (stereo not given in full) | 0.747% | –
C[C@@H]1C[C@@H]([C@H](O)CC2CC(=O)NC(=O)C2)C(=O)[C@@H](C)C1 | – | inactive
O=C(O)COc1cc(Cl)c(Cl)cc1Cl | – | inactive
COC1=CC(=O)O[C@@H](/C=C/c2ccc3c(c2)OCO3)C1 | -12.9% | –
CCCCCCCCCCCCCCCl | 1.07% | –
